Assay results published in PubChem BioAssay.
Activity calls are given as the source filed them.

Experiments:
[1] = small molecules captured by biotinylated probe aFSTL3 – biochemical, small-molecule microarray, fluorescence 635/667, stem cell growth factor project, primary screen (AID 1064); details: higher = more signal;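 note: measures binding of the biotinylated anti-FSTL3 antibody to printed compounds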
[2] = binders from COS7 lysate, DM2A8 probe, primary screen, torsin A project, cell lysate, small-molecule microarray, fluorescence 635/667 (AID 1065); details: higher = more signal, COS7 lysate expressing mutant human TOR1A
[3] = small molecules captured by biotinylated probe aFGF2 – biochemical, small-molecule microarray, fluorescence 635/667, stem cell growth factor project, primary screen (AID 1067); details: higher = more signal;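 note: measures binding of biotinylated aFGF2 protein to printed compounds on slides; z-score merges feature fluorescence and signal-to-noise across triplicate slides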
[4] = small molecules captured by biotinylated probe aFGF10 – biochemical, small-molecule microarray, fluorescence 635/667, stem cell growth factor project, primary screen (AID 1071); details: higher = more signal;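 note: score merges 667 nm spot intensity and signal to noise from triplicate slides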
[5] = biological target: Neurogenic locus notch homolog protein 2 (Homo sapiens) (UniProt Q04721); assay: small molecules binding Notch2 protein – biochemical, small-molecule microarray, 635 nm fluorescence, stem cell growth factors, primary screen (AID 1073); details: higher = more signal
[6] = biological target: Pro-neuregulin-1, membrane-bound isoform (Homo sapiens) (UniProt Q02297); assay: small molecules binding neuregulin-1 protein – biochemical, small-molecule microarray, fluorescence 635/667, psychiatric disease protein project, primary screen (AID 1075); details: NRG1 binding, 635 nm fluorescence, higher = more signal;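 note: score combines 667 nm spot fluorescence with signal to noise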
Sequence of Pro-neuregulin-1, membrane-bound isoform (Homo sapiens) (Q02297 whole entry, looked up, the tested form may be a part, canonical isoform): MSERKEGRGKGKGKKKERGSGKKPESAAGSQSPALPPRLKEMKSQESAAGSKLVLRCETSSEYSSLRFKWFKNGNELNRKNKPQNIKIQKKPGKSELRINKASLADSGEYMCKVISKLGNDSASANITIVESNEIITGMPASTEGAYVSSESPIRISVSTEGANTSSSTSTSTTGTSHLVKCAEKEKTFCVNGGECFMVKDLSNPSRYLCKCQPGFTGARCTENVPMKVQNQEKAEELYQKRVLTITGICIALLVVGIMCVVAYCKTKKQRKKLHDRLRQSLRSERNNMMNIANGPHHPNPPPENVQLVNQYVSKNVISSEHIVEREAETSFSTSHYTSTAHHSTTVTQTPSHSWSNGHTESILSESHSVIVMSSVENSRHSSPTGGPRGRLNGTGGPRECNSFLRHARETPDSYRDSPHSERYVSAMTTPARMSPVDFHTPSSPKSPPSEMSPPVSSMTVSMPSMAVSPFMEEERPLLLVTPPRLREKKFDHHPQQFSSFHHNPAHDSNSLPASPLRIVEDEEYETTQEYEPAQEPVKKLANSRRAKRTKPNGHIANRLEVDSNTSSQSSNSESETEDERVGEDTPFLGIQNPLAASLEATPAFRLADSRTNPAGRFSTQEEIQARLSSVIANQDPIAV

[7] = test system: Neuregulin-1 EGF-like domain; assay: small molecules binding NRG1 EGF domain – biochemical, small-molecule microarray, 635 nm fluorescence, primary screen (AID 1081); details: higher = more signal;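 note: binding of the protein to compounds printed on small-molecule microarray slides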
[8] = FRG1 expression reporter modulators in myotubes – cell-based, C2C12 myotubes, firefly/Renilla luciferase, luminescence, FRG1 inhibition for FSHD, primary screen (AID 1084); details: FRG1 promoter luciferase, higher = more signal, called active from +8 up or from −8 down
[9] = small molecules captured by biotinylated probe aFST – biochemical, small-molecule microarray, fluorescence 635/667, stem cell growth factor project, primary screen (AID 1086); details: higher = more signal;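 note: score merges 667 nm fluorescence with signal-to-noise of each printed compound spot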
[10] = binders of probe aHhip on microarray, primary screen, stem cell growth factor project, biochemical, small-molecule microarray, fluorescence 635/667 (AID 1087); details: higher = more signal;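 note: score merges spot fluorescence at 667nm with spot signal to noise ratio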
[11] = test system: PRMT1 (protein arginine N-methyltransferase 1); assay: small molecules binding arginine methyltransferase PRMT1 – biochemical, small-molecule microarray, 635 nm fluorescence, primary screen (AID 1088); details: higher = more signal;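 note: binding of Prmt1 protein to compounds spotted on small-molecule microarray slides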
[12] = growth effects on S. cerevisiae YJM789 – YJM789 clinical isolate, OD600, 24 h, basal, primary screen (AID 1089); details: higher = more signal, called active from +8 up or from −8 down;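 note: growth of clinical yeast isolate S. cerevisiae YJM 789 seeded 1000 cells per well; test concentration not given here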
[13] = S. pombe growth modifiers, basal conditions – strain 972, OD600, 24 h, no modulator, primary screen (AID 1090);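 note: basal condition with compound alone and no growth modifier present; test concentration not given here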; details: S. pombe 972 growth, higher = more signal, called active from +8 up or from −8 down
[14] = budding yeast growth modifiers under rapamycin – strain BY4716, OD600, 96 h, primary screen (AID 1091); note: test concentration not given here; details: S. cerevisiae BY4716 + rapamycin, higher = more signal, called active from +8 up or from −8 down
[15] = biological target: Torsin-1A-interacting protein 2 (Homo sapiens) (UniProt Q8NFQ8); assay: small molecules binding lysate-expressed LULL1 – cell lysate, human LULL1 lysate, 635/667 nm fluorescence, primary screen (AID 1092); details: small-molecule microarray, hLULL1 lysate binding, 635 nm fluorescence; higher = more signal;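 note: probe is lysate of COS7 cells overexpressing human LULL1; score merges per-feature 667 nm fluorescence with signal-to-noise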
Sequence of Torsin-1A-interacting protein 2 (Homo sapiens) (Q8NFQ8 whole entry, looked up): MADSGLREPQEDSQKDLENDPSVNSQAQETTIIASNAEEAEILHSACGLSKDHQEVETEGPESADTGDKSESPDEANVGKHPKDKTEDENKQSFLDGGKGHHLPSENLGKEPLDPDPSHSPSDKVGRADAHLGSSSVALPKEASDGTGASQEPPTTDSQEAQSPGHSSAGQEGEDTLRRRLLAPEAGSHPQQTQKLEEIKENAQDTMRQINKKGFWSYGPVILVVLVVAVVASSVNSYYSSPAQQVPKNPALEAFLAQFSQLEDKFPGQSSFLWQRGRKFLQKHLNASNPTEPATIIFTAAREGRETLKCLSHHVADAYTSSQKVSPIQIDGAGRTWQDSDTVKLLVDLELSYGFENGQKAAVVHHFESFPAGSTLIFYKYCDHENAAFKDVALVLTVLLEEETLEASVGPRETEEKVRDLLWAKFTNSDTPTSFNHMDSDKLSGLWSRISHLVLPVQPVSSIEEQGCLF

[16] = optical density change of DRC41 E. coli – strain DRC41, OD650, 24 h, E. coli filamentation project, primary screen (AID 1093);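 note: MC1000 strain lacking acrAB efflux and sulA so SOS filamentation is blocked; test concentration not given here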; details: E. coli DRC41 growth, higher = more signal, called active from +8 up or from −8 down
[17] = probe aLefty2 binding to arrayed compounds – biochemical, biotinylated probe, 635/667 nm fluorescence, primary screen (AID 1094); details: small-molecule microarray, higher = more signal;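 note: score merges spot fluorescence near 667 nm with spot signal-to-noise ratio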
[18] = test system: Noggin (protein binding on small-molecule microarray); assay: small molecules binding Noggin protein – biochemical, 635/667 nm fluorescence, primary screen (AID 1095); details: 635 nm fluorescence, higher = more signal;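 note: score merges 667 nm feature fluorescence with signal to noise over triplicate slides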
[19] = biological target: Neurogenic locus notch homolog protein 3 (Homo sapiens) (UniProt Q9UM47); assay: small molecules binding NOTCH3 protein – biochemical, 635/667 nm fluorescence, primary screen (AID 1096); details: small-molecule microarray, 635 nm fluorescence, higher = more signal
Sequence of Neurogenic locus notch homolog protein 3 (Homo sapiens) (Q9UM47 whole entry, looked up): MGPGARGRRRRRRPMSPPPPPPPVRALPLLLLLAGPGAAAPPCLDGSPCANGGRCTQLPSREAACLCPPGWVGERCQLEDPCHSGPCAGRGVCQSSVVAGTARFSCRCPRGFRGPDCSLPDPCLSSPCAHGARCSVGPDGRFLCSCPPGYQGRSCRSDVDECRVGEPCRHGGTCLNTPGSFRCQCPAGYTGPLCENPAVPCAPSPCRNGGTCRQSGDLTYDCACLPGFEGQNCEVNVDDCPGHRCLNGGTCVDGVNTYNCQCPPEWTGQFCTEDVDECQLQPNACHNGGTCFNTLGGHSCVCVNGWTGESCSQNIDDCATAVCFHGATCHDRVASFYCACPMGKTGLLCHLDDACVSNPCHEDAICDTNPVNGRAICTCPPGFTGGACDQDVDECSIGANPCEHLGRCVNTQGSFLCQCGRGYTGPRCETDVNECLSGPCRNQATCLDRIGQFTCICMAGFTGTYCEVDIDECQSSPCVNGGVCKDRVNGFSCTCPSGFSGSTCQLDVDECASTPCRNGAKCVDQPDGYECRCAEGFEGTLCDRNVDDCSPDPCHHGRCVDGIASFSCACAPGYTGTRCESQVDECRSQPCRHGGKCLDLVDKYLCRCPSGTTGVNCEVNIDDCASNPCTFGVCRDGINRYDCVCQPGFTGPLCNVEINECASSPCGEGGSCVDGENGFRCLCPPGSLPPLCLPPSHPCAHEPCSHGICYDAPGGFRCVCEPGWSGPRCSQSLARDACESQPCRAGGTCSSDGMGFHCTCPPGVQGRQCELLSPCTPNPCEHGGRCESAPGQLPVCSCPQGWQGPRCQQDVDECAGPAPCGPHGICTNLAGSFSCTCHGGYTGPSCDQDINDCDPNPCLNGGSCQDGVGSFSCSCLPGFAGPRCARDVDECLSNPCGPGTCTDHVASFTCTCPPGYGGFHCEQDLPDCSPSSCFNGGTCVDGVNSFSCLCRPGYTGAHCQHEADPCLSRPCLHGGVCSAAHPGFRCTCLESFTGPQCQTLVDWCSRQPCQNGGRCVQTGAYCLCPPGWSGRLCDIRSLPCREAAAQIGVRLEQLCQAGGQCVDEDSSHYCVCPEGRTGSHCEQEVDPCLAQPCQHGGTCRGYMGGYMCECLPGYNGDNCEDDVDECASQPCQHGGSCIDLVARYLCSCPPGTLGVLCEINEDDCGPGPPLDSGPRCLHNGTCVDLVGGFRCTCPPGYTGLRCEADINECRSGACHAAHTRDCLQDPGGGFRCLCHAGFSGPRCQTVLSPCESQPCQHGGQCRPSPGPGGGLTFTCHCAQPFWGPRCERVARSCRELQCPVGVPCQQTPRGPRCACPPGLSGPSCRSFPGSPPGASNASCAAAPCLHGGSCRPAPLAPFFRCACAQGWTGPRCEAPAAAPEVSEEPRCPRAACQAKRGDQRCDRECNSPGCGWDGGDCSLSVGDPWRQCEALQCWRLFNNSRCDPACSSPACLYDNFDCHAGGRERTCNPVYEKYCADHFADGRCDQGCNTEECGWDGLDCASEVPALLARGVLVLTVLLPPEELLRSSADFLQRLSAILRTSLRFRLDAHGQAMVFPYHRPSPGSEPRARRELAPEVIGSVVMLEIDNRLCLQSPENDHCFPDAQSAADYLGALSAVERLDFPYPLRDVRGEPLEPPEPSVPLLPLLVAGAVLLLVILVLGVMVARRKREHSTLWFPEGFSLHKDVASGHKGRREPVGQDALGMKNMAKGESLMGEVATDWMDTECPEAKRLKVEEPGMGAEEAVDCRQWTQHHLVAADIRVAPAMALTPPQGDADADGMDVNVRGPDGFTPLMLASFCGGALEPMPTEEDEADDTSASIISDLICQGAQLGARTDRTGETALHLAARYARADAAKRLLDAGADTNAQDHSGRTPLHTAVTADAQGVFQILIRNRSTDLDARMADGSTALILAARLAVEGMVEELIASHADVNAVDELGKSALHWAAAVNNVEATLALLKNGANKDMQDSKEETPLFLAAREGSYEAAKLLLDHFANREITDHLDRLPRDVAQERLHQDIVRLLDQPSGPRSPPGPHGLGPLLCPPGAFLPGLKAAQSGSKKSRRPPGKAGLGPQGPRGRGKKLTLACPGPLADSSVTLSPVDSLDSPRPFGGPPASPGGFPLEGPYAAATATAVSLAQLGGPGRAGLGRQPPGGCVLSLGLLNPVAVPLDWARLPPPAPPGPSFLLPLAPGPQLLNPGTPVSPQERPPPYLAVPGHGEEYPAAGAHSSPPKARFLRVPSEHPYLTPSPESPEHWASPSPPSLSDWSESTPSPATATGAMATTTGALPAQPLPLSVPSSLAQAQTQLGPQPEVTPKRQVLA

[20] = probe aEGFR binding to arrayed compounds – biochemical, biotinylated probe, 635/667 nm fluorescence, primary screen (AID 1097); details: small-molecule microarray, higher = more signal;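 note: probe is a biotinylated anti-EGFR antibody binding compounds printed on slides; score combines fluorescence near 667 nm and signal to noise of each spot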

SMILES	composite z-score [1]	composite z-score [2]	composite z-score [3]	composite z-score [4]	composite z-score [5]	composite z-score [6]	composite z-score [7]	z-score [8]	composite z-score [9]	composite z-score [10]	composite z-score [11]	z-score [12]	z-score [13]	z-score [14]	composite z-score [15]	z-score [16]	composite z-score [17]	composite z-score [18]	composite z-score [19]	composite z-score [20]
CN(C)CCCNC(=O)[C@@]1(c2ccc([N+](=O)[O-])cc2)CC(=O)N(CC23CC4CC(CC(C4)C2)C3)[C@@H]1c1ccc(CO)cc1I	-0.319	0.634	-0.0687	0.272	1.2	0.343	1.36	-2.44 (inactive)	1.48	0.0749	1.53	-25.1 (active)	-18.6 (active)	-2.21 (inactive)	2.35	-6.64 (inactive)	-0.182	1.75	1.06	0.0209
CCOC(=O)[C@H]1[C@@H]2C(=O)N3CCC[C@H]3[C@H](O[Si](C(C)C)(C(C)C)C(C)C)[C@H]2C=C2CCN(S(=O)(=O)c3ccc(C)cc3)C[C@H]21	-0.646	0.336	-0.118	0.248	0.966	0.319	1.08	-0.647 (inactive)	0.125	-0.164	1.55	-0.212 (inactive)	-0.772 (inactive)	1.04 (inactive)	2.38	-0.717 (inactive)	-0.0795	0.55	1.09	-0.0978
COC(=O)c1cn(C[C@@H](Cc2ccccc2)NC(=O)N[C@H](CO)CCc2oc(C(C)=O)c(C(=O)OC)c2C(=O)OC)nn1	-0.695	0.603	-0.0602	0.757	0.5	0.165	1.21	-0.776 (inactive)	0.232	0.0274	0.999	0.0017 (inactive)	-0.814 (inactive)	-0.338 (inactive)	0.985	1.01 (inactive)	-0.147	0.921	1.06	0.084
CC(C)N1C(=O)c2ccccc2[C@@H](C(=O)NC2CC2)[C@@H]1c1ccc(CO)cc1	-0.236	-0.184	-0.0615	0.0389	-0.425	0.933	1.3	0.216 (inactive)	-0.593	-0.189	0.672	-0.904 (inactive)	-0.826 (inactive)	-0.39 (inactive)	0.968	0.141 (inactive)	-0.117	0.521	-0.201	-0.156
CCOC(=O)C1=C[C@@H](c2ccccc2)N(S(=O)(=O)c2ccc(C)cc2)[C@H]1c1ccccc1Cl	-0.508	0.544	0.168	1.1	1.5	0.264	0.857	-3.26 (inactive)	0.945	-0.16	1.5	0.849 (inactive)	2.19 (inactive)	2.48 (inactive)	2.8	-0.518 (inactive)	0.0935	0.985	1.06	0.153
